Most compounds without a hit are left out; they make up all but 4% or so of the library.
esBAF inh – blocks esBAF chromatin remodeling in mouse ES cells; AID 602393; Bmi1-luciferase knock-in reporter, 24 h; 100% = twice the neutral-well signal; reporter increase, % at 12.5 µM; 2% of 350,000 active; in the data active means activation above about 40%; inconclusive means no clear call, values can overlap the other calls;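 further: 0% = median of the plate's neutral control wells and 100% = double that signal; a rise in the Bmi1 reporter signal indicates esBAF inhibition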
MITF act – increases MITF-driven TRPM1 promoter luciferase signal; 0.75% of 300,000 active; SK-MEL-5 TRPM1-promoter luciferase, 24 h; % of positive control, neutral wells = 0; activation, % at 12.5 µM;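 active means mean activation of at least 80% with every replicate also reaching 80%; inconclusive means mean reaches 80% but some replicate falls short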;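 further: 0% = neutral control wells and 100% = parthenolide positive control wells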
Wnt act – Wnt/beta-catenin pathway activation; Wnt/beta-catenin reporter cell assay, activator, plate reader; activation, % at 9.35 µM; 1.2% of 300,000 active; in the data active means activation above about 30%, passing the limit was not always enough; inconclusive means no clear call, values can overlap the other calls;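 further: 0% = neutral control wells and 100% = positive control wells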
TRPM1 prom inh – reduces MITF-dependent TRPM1 promoter luciferase signal; SK-MEL-5 TRPM1 promoter luciferase, 24 h; inhibition, % at 12.5 µM; 0.83% of 330,000 active; AID 488899;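 active means mean inhibition across replicates of 60% or more, whatever share of single replicates reaches that level; inconclusive means some that reach 60%, reason not given; inactive means mean inhibition across replicates below 60%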
PAX8 reporter – inhibitors of PAX8 transcriptional activity in RMG-I cells. inhibition, % at 12.6 µM. AID 652154. 1.2% of 360,000 active. RMG-I TPO-luciferase reporter, SteadyGlo, 24 h;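 active means mean replicate inhibition at least 60% with every replicate also reaching 60%; inconclusive means only one of the two criteria is met; inactive means mean below 60% and not all replicates reaching 60%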;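 further: luciferase light reporting Pax8 driven TPO promoter activity; plate controls were median of neutral control wells for no effect and mitoxantrone controls for full effect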
EWS-Fli block – inhibitors of EWS/Fli oncoprotein transcriptional activity; A673 NR0B1-luciferase reporter, viability-normalised; inhibition, % at 12.6 µM; 0.67% of 350,000 active;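 active means mean inhibition of at least 50% after viability correction, with every replicate also passing that limit; inconclusive means mean reaches 50% but only one of two replicates passes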;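 further: firefly luciferase signal divided by Alamar Blue viability fluorescence both relative to DMSO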
* hit, by the source's call; u = inconclusive; x = no result shown.

SMILES | esBAF inh | MITF act | Wnt act | TRPM1 prom inh | PAX8 reporter | EWS-Fli block
COc1ccccc1C#Cc1ccc2c(c1)O[C@@H](CN(C)Cc1ccncc1)[C@@H](C)CN([C@H](C)CO)S2(=O)=O | 9.8 | x | x | x | 4.2 | 21.6
CCCC#Cc1cnc2c(c1)C(=O)N([C@@H](C)CO)C[C@H](C)[C@@H](CN(C)S(=O)(=O)c1ccccc1)O2 | 1.6 | x | x | x | x | -21.6
CO[C@@H]1CN(C)C(=O)c2cc(NC(=O)C3CC3)ccc2OC[C@H](C)N(C(=O)c2cnccn2)C[C@@H]1C | -2.3 | x | x | x | -11.0 | -0.6
O=C(O)Cn1nnc2ccccc21 | x | 7.8 | 1.5 | -7.9 | 1.0 | 2.9
Cc1ccc(NC(=O)Cc2nc(COC(=O)c3c(F)cccc3Cl)cs2)cc1 | -3.5 | 2.4 | 0.1 | 1.4 | 2.1 | -12.5
CCOC(=O)Nc1ccc2c(c1)N(C(=O)CCN1CCOCC1)c1ccccc1S2 | 4.6 | 3.0 | 2.9 | -0.9 | -6.7 | -1.0
COc1ccc(S(=O)(=O)Nc2ccc3c(c2)CC(=O)N([C@@H](C)CO)C[C@@H](C)[C@H](CN(C)Cc2ccc(C(F)(F)F)cc2)O3)cc1 | 4.4 | x | x | x | 110.7* | 41.7
CN(C)CC(=O)Nc1ccc2c(c1)[C@@H]1C[C@H](CC(=O)NC3CCCC3)O[C@H](CO)[C@@H]1O2 | 1.8 | x | x | x | -0.3 | -7.8
CN(C)S(=O)(=O)c1cccc(NC(=O)C2Cc3ccccc3CN2C(=O)c2ccco2)c1 (stereo not drawn) | 43.6* | -4.5 | 2.3 | 8.6 | -3.8 | -15.6
OC[C@H]1[C@@H](c2ccccc2)C2(CN(CC3CC3)C2)N1Cc1nccs1 | x | x | x | x | 1.7 | -8.3
CCOc1cc(/C=N/NC(=O)CNc2cccc(C)c2)ccc1OC(=O)c1ccccc1 | 9.3 | 2.1 | x | -1.9 | x | x
c1cc2c(cc1C1=NNC(=NC3CC3)SC1)OCCO2 | -83.9 | -94.3 | -6.6 | 94.6* | 95.8* | 78.8*
OCC1(CCOc2ccccc2)CCN(Cc2ccccc2C(F)(F)F)CC1 | -3.5 | 3.1 | 40.6* | -11.1 | 23.9 | 4.4
O=C1CN(S(=O)(=O)c2ccccc2)C[C@@H]2[C@@H](c3ccc(Br)cc3)[C@@H](CO)N12 | x | x | x | x | 11.4 | 6.4
NS(=O)(=O)c1ccc(N/N=C/c2ccccc2Br)cc1 | x | 12.3 | 5.9 | -16.3 | -40.0 | -24.7
CCOc1ccc(C(=O)NCC(=O)OCc2c(C)noc2C)cc1 | x | 4.9 | -0.5 | -4.4 | 72.9* | -7.8
O=C(C[C@H]1C[C@H]2c3cc(NC(=O)Nc4ccccc4F)ccc3O[C@H]2[C@H](CO)O1)NCc1ccncc1 | -2.5 | x | x | x | 7.2 | -1.8
NC(=O)[C@@H]1[C@H]2C(=O)O[C@H](c3ccccc3)[C@H](c3ccccc3)N2[C@H](c2ccc(O)cc2)[C@@]12C(=O)Nc1ccccc12 | x | x | x | x | -19.3 | -6.7
Cc1ccc(C(=O)Cn2cnc3ccccc3c2=O)cc1 | 56.0* | 89.4* | 27.0 | -87.9 | x | x
CC(O)c1cccc(NC(=O)CCCc2ccccc2)c1 (stereo not drawn) | 8.1 | 14.4 | 1.4 | -17.4 | -44.5 | -3.5
COc1cc(/C=N/Nc2ccc(C(F)(F)F)cn2)ccc1O | x | 9.7 | 30.7* | -13.1 | 0.6 | 6.0
COC(=O)c1ccc(NC(=O)CSc2nccn2CCc2ccccc2)cc1 | 45.8* | 65.5 | 8.5 | -56.8 | -25.1 | x
COc1ccc(C(=O)N/N=C/C(=O)c2ccccc2)cc1 | 62.1* | 77.8 | 32.3* | -79.1 | -267.0 | x
Oc1ccc(-c2csc(Nc3ccccn3)n2)c(O)c1 | 79.9* | x | 13.1 | -17.3 | -125.5 | -59.4
COc1ccc(-c2nc(CC(=O)Nc3cccc(S(=O)(=O)NC4=NCCC4)c3)cs2)cc1 | -3.9 | -12.5 | -1.7 | 14.1 | 74.3* | -9.1
SMILES | esBAF inh | MITF act | Wnt act | TRPM1 prom inh | PAX8 reporter | EWS-Fli block
O=C(COC(=O)c1cccc(NC(=O)c2ccco2)c1)c1ccc(Br)cc1 | 21.0 | x | 42.8* | -9.5 | x | x
COc1ccc(NC(=O)c2ccc3c(c2)OCO3)cc1Cl | x | 87.6* | x | -80.9 | x | x
O=C1c2ccccc2-c2nc3ccccc3nc21 | 36.3 | x | x | -31.4 | x | x
COc1ccccc1C(=O)Nc1ccc2c(C)cc(=O)oc2c1 | 54.4* | 87.9* | 48.1* | -92.1 | -146.2 | -123.0
Cc1ccc(-c2ccc([C@@H]3[C@H](CO)N4CCCCN(C(=O)c5ccc(F)cc5)C[C@@H]34)cc2)cc1 | -5.8 | x | x | x | 72.0* | 3.0
CC(=O)Nc1ccc2c(c1)-c1ccc(F)cc1C2 | x | 12.2 | 9.3 | -9.7 | -44.4 | -42.2
C[C@@H]1CCCCO[C@@H](CN(C)Cc2ccc(C(F)(F)F)cc2)[C@H](C)CN([C@@H](C)CO)C(=O)c2cc(NS(=O)(=O)c3ccc(F)cc3)ccc2O1 | 3.3 | x | x | x | 104.9* | 70.7*
COc1ccc(C2CC(c3ccccc3)=NN2C(=O)c2cccs2)cc1 (stereo not drawn) | 46.8* | 33.2 | x | -37.5 | x | x
C/C(=N\Nc1ccc(C(=O)O)cc1)c1ccc(Br)cc1 | -20.0 | -28.5 | 3.6 | 29.6 | 0.0 | 49.3
